Source: PubChem BioAssay
Values without a mark were called inactive. How the calls were made is not given here.

target: Pantothenate synthetase (Mycobacterium tuberculosis (strain ATCC 25618 / H37Rv)) (UniProt P9WIL5); experiment: Coupled enzyme confirmation of inhibitors against recombinant Mtb PanC (AID 375); settings: coupled enzyme assay; at 10 µM, hits give high values;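 further: 0% = full reaction with vehicle and 100% = no enzyme background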
Sequence (P9WIL5 whole entry, looked up): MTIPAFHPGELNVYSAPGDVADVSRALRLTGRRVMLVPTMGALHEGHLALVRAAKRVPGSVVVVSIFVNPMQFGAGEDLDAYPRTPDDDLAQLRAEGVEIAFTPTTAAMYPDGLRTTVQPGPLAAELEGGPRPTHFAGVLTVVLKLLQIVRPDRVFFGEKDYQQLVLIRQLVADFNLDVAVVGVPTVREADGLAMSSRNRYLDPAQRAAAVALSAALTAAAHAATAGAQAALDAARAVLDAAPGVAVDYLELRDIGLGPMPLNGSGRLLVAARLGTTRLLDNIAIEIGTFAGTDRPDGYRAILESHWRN

Q: For `O=C(CCN1CCN(C(=O)c2ccco2)CC1)Nc1ccc(F)cc1`, which inhibition is on record?
A: 2%

Q: With `CC1(C)CC(=O)C(CC(=O)NC(=O)NCc2ccccc2)=C(O)C1` as the compound, how does the inhibition read?
A: 0%

Q: `CCC1(CC)NC(=O)NC1=O` was tested. Which inhibition did it give?
A: 0%

Q: For `O=C(CCS(=O)(=O)c1cccc2nonc12)Nc1cccc2c1CCCC2`, which inhibition is on record?
A: 1%

Q: How did the inhibition turn out when `O=C(Nc1nnc(C2CCCC2)s1)C1CCN(S(=O)(=O)c2ccc(Cl)cc2)CC1` was run?
A: 0%

Q: With `CCOC(=O)C1CCN(c2nc3ccccc3nc2C(C#N)C(=O)OC(C)C)CC1` (stereo not given) as the compound, how does the inhibition read?
A: 0%

Q: For `O=C(Cn1c(=O)oc2ccccc21)Nc1ccc(S(=O)(=O)N2CCCCC2)cc1`, which inhibition is on record?
A: 0%

Q: How did the inhibition turn out when `CSc1ccc2c(c1)N(CCC1CCCCN1C)c1ccccc1S2` (stereo not given) was run?
A: 11%

Q: Which inhibition does the source give for `COc1ccccc1CC(=O)Nc1ccc(OC)c(OC)c1` here?
A: 3%

Q: Which inhibition does the source give for `O=C(C1CCN(C2CC(=O)N(c3ccc(F)cc3)C2=O)CC1)N1CCOCC1` (stereo not given) here?
A: 0%

Q: For `CCOC(=O)c1nnn(-c2nonc2N)c1CN1CCc2ccccc2C1`, which inhibition is on record?
A: 2%

Q: Which inhibition does the source give for `Nc1nonc1-n1nnc(C(=O)c2ccccc2)c1-c1ccccc1` here?
A: 0%

Q: `COC(=O)c1cc(Br)c(=O)n(CCc2ccc(F)cc2)c1` was tested. Which inhibition did it give?
A: 0%

Q: For `Cc1cc2nc(C3CCN(CC4COc5ccccc5O4)CC3)[nH]c2cc1C` (stereo not given), which inhibition is on record?
A: 6%

Q: `CCOC(=O)c1cnc(-n2nc(C)cc2C)nc1NC(C)c1ccccc1` (stereo not given) was tested. Which inhibition did it give?
A: 0%

Q: How did the inhibition turn out when `Cn1c(=O)[nH]c2cc3ccccc3cc21` was run?
A: 0%

Q: For `CN(C)Cc1cn(CCC(=O)O)c2ccccc12`, which inhibition is on record?
A: 1%

Q: How did the inhibition turn out when `Cc1cccc(C)c1NC(=O)c1cc(S(=O)(=O)N2CCOCC2)ccc1F` was run?
A: 0%

Q: `CC1CCCC(N2CCN(C(=O)c3ccc(F)cc3)CC2)C1` (stereo not given) was tested. Which inhibition did it give?
A: 0%

Q: With `CCOC(=O)Cc1csc(NC(=O)c2cccc(OC)c2)n1` as the compound, how does the inhibition read?
A: 0%

Q: Which inhibition does the source give for `O=C(NCc1ccco1)c1cc2c(s1)CSC2` here?
A: 0%

Q: `Cc1nc2sc(C(c3ccco3)N3CCN(c4ccccc4F)CC3)c(O)n2n1` (stereo not given) was tested. Which inhibition did it give?
A: 0%

Q: Which inhibition does the source give for `COc1ccccc1OCCCn1c(=O)oc2ccccc21` here?
A: 0%

Q: For `CCN(CC)S(=O)(=O)c1ccc(C(=O)N2CCN=C2SCc2cccnc2)cc1`, which inhibition is on record?
A: 0%

Q: How did the inhibition turn out when `CCCn1c(SCC(=O)NCc2ccco2)nc2c1c(=O)n(C)c(=O)n2C` was run?
A: 11%

Q: How did the inhibition turn out when `O=C(CCN1C(=O)C2C3C=CC(C3)C2C1=O)NC1CCCc2ccccc21` (stereo not given) was run?
A: 1%

Q: Which inhibition does the source give for `O=C(CSc1nnc(-c2cccnc2)o1)Nc1ccccn1` here?
A: 0%

Q: How did the inhibition turn out when `CC(C)(C)c1nc(CN2CCOCC2)ccc1O` was run?
A: 1%

Q: Which inhibition does the source give for `NS(=O)(=O)c1cc2c(cc1Cl)NCNS2(=O)=O` here?
A: 0%

Q: With `CCN(CC)CCCN1C(=O)C(O)=C(C(=O)c2ccco2)C1c1ccc(C)o1` (stereo not given) as the compound, how does the inhibition read?
A: 13%

Q: `OC1C=CSc2nc3ccccc3n21` (stereo not given) was tested. Which inhibition did it give?
A: 0%

Q: How did the inhibition turn out when `N=c1ncn(CC(O)CN2CCOCC2)c2nc(N3CCOCC3)[nH]c12` (stereo not given) was run?
A: 0%

Q: With `C=C(C)c1cccc(C(C)(C)NC(=O)NCC2CCCO2)c1` (stereo not given) as the compound, how does the inhibition read?
A: 2%

Q: With `COc1cc(C(=O)OCC(=O)N(C)Cc2ccccc2)cc(OC)c1OC` as the compound, how does the inhibition read?
A: 0%

Q: How did the inhibition turn out when `CCOC(=O)N1CCN(C(=O)CSc2nnc(-c3cc(OC)cc(OC)c3)o2)CC1` was run?
A: 0%

Q: `CN(C)C(=O)Cn1c(SCC(=O)NC2CCCCC2)nc2ccccc21` was tested. Which inhibition did it give?
A: 0%

Q: With `O=C(O)C1C2CCC(O2)C1C(=O)NCCC1=CCCCC1` (stereo not given) as the compound, how does the inhibition read?
A: 3%

Q: Which inhibition does the source give for `CN(C)C(=O)CSc1nnc([C@H](Cc2c[nH]c3ccccc23)NC(=O)OC(C)(C)C)o1` here?
A: 13%

Q: Which inhibition does the source give for `O=C(CN1C(=O)C2CC=C(Cl)CC2C1=O)Nc1ccc(C(=O)O)cc1` (stereo not given) here?
A: 0%

Q: `O=C1CC(c2ccco2)=Nc2ccccc2N1` was tested. Which inhibition did it give?
A: 6%
